# Measurements reported in article PMC11062922 (Nature Chemical Biology, 2023).
# Where two headings read alike, the source gives them in different places.
# Tests used:
# Set-up in all cases: species or system human, MV4-11 + K-562 + COLO205 + SK-N-BE2 + OVCAR-8
# ACVR1B = details: read-out: apparent Kd, n = 1
# CSNK2A1;CSNK2A3 = details: read-out: apparent Kd; compound concentrations:100 nM and 1000 nM (sheet 'Samples'); n = 1
# CSNK2A2 = details: read-out: apparent Kd; compound concentrations:100 nM and 1000 nM (sheet 'Samples'); n = 1
# PRKD2 = details: read-out: apparent Kd; compound concentrations:100 nM and 1000 nM (sheet 'Samples'); n = 1
# PRKD3 = details: read-out: apparent Kd; compound concentrations:100 nM and 1000 nM (sheet 'Samples'); n = 1
# ADCK3 = details: read-out: apparent Kd; compound concentrations:100 nM and 1000 nM (sheet 'Samples'); n = 1
# DDR1 = details: read-out: apparent Kd, n = 1
# MAPKAPK2 = details: read-out: apparent Kd, n = 1
# PKN3 = details: read-out: apparent Kd; compound concentrations:100 nM and 1000 nM (sheet 'Samples'); n = 1
# RIPK2 = details: read-out: apparent Kd; compound concentrations:100 nM and 1000 nM (sheet 'Samples'); n = 1
# SPR = details: read-out: apparent Kd; compound concentrations:100 nM and 1000 nM (sheet 'Samples'); n = 1
# TESK2 = details: read-out: apparent Kd; compound concentrations:100 nM and 1000 nM (sheet 'Samples'); n = 1
# TGFBR2 = details: read-out: apparent Kd; compound concentrations:100 nM and 1000 nM (sheet 'Samples'); n = 1
# TTK = details: read-out: apparent Kd; compound concentrations:100 nM and 1000 nM (sheet 'Samples'); n = 1
# CSNK1A1 = details: read-out: apparent Kd; compound concentrations: 100 nM and 1000 nM (sheet 'Samples'), CATDS: 4.4417171665787201E-2; n = 1
# CSNK1D = details: read-out: apparent Kd, n = 1
# CSNK1E = details: read-out: apparent Kd, n = 1
# DDR2 = details: read-out: apparent Kd; compound concentrations: 100 nM and 1000 nM (sheet 'Samples'), CATDS: 4.1041053531745197E-2; n = 1
# GAK = details: read-out: apparent Kd; compound concentrations: 100 nM and 1000 nM (sheet 'Samples'), CATDS: 5.7317399451807E-2; n = 1
# MAPK10 = details: read-out: apparent Kd; compound concentrations: 100 nM and 1000 nM (sheet 'Samples'), CATDS: 0.179195319148265; n = 1
# MAPK11 = details: read-out: apparent Kd; compound concentrations: 100 nM and 1000 nM (sheet 'Samples'), CATDS: 5.6945469434317497E-2; n = 1
# MAPK14 = details: read-out: apparent Kd; compound concentrations: 100 nM and 1000 nM (sheet 'Samples'), CATDS: 0.23382543991059199; n = 1
# MAPK8 = details: read-out: apparent Kd; compound concentrations: 100 nM and 1000 nM (sheet 'Samples'), CATDS: 5.2366017866035799E-2; n = 1
# MAPK9 = details: read-out: apparent Kd; compound concentrations: 100 nM and 1000 nM (sheet 'Samples'), CATDS: 0.113637290114738; n = 1
# NLK = details: read-out: apparent Kd; compound concentrations: 100 nM and 1000 nM (sheet 'Samples'), CATDS: 5.1907933882023798E-2; n = 1
# RIPK3 = details: read-out: apparent Kd; compound concentrations: 100 nM and 1000 nM (sheet 'Samples'), CATDS: 4.0216087331075998E-2; n = 1
# SIK3 = details: read-out: apparent Kd; compound concentrations: 100 nM and 1000 nM (sheet 'Samples'), CATDS: 4.1962261561680501E-2; n = 1
# ILK = details: read-out: apparent Kd; compound concentrations:100 nM and 1000 nM (sheet 'Samples'); n = 1
# MAP2K1 = details: read-out: apparent Kd; compound concentrations:100 nM and 1000 nM (sheet 'Samples'); n = 1
# MAP2K2 = details: read-out: apparent Kd; compound concentrations:100 nM and 1000 nM (sheet 'Samples'); n = 1
# PIK3CA = details: read-out: apparent Kd; compound concentrations:100 nM and 1000 nM (sheet 'Samples'); n = 1
# PIK3CD = details: read-out: apparent Kd; compound concentrations:100 nM and 1000 nM (sheet 'Samples'); n = 1
# PSMC3 = details: read-out: apparent Kd; compound concentrations:100 nM and 1000 nM (sheet 'Samples'); n = 1
# TGFBR1 = details: read-out: apparent Kd; compound concentrations:100 nM and 1000 nM (sheet 'Samples'); n = 1
# [1] = compound concentrations:100 nM and 1000 nM (sheet 'Samples')
smiles,measurement,setting,value
Cc1cccc(-c2nc(Nc3ccc4[nH]ncc4c3)c3ccccc3n2)n1 [GW857175X],potency estimated from few doses,ACVR1B; [1],89 nM
same,potency estimated from few doses,CSNK2A1;CSNK2A3,4.12 nM
same,potency estimated from few doses,CSNK2A2,3.3 nM
same,potency estimated from few doses,PRKD2,8.89 nM
same,potency estimated from few doses,PRKD3,35.5 nM
Cl.Cl.Oc1cc(-c2nc(-c3ccccc3)[nH]c2-c2ccncc2)ccc1Cl.Oc1cc(-c2nc(-c3ccccc3)[nH]c2-c2ccncc2)ccc1Cl [SB-386023-B],potency estimated from few doses,ACVR1B; [1],968 nM
same,potency estimated from few doses,ADCK3,373 nM
same,potency estimated from few doses,DDR1; [1],1840 nM
same,potency estimated from few doses,MAPKAPK2; [1],1700 nM
same,potency estimated from few doses,PKN3,1020 nM
same,potency estimated from few doses,RIPK2,192 nM
same,potency estimated from few doses,SPR,422 nM
same,potency estimated from few doses,TESK2,1470 nM
same,potency estimated from few doses,TGFBR2,2050 nM
same,potency estimated from few doses,TTK,1600 nM
NC(=O)c1ccc2c(-c3ccnc(NCCCO)n3)c(-c3ccc(F)cc3)nn2c1 [GW581744X],potency estimated from few doses,"ACVR1B; compound concentrations: 100 nM and 1000 nM (sheet 'Samples'), CATDS: 5.1726105609422098E-2",678 nM
same,potency estimated from few doses,CSNK1A1,1210 nM
same,potency estimated from few doses,"CSNK1D; compound concentrations: 100 nM and 1000 nM (sheet 'Samples'), CATDS: 0.12647868619351901",70.3 nM
same,potency estimated from few doses,"CSNK1E; compound concentrations: 100 nM and 1000 nM (sheet 'Samples'), CATDS: 7.8439067124282905E-2",202 nM
same,potency estimated from few doses,"DDR1; compound concentrations: 100 nM and 1000 nM (sheet 'Samples'), CATDS: 4.5461807893970897E-2",1100 nM
same,potency estimated from few doses,DDR2,1740 nM
same,potency estimated from few doses,GAK,485 nM
same,potency estimated from few doses,MAPK10,38 nM
same,potency estimated from few doses,MAPK11,495 nM
same,potency estimated from few doses,MAPK14,25.3 nM
same,potency estimated from few doses,MAPK8,651 nM
same,potency estimated from few doses,MAPK9,86.9 nM
same,potency estimated from few doses,"MAPKAPK2; compound concentrations: 100 nM and 1000 nM (sheet 'Samples'), CATDS: 0.15591620581864199",48 nM
same,potency estimated from few doses,NLK,670 nM
same,potency estimated from few doses,RIPK3,1940 nM
same,potency estimated from few doses,SIK3,1560 nM
Cc1cc(Nc2nc(-c3cccc(C)n3)nc3ccccc23)ccn1 [GW872411X],potency estimated from few doses,ACVR1B; [1],471 nM
same,potency estimated from few doses,CSNK1D; [1],1530 nM
same,potency estimated from few doses,CSNK1E; [1],1700 nM
same,potency estimated from few doses,ILK,1610 nM
same,potency estimated from few doses,MAP2K1,2130 nM
same,potency estimated from few doses,MAP2K2,1690 nM
same,potency estimated from few doses,PIK3CA,247 nM
same,potency estimated from few doses,PIK3CD,155 nM
same,potency estimated from few doses,PRKD2,4.12 nM
same,potency estimated from few doses,PRKD3,6.25 nM
same,potency estimated from few doses,PSMC3,1810 nM
same,potency estimated from few doses,TGFBR1,182 nM
